SARS PLP yeast: inhibitors of SARS-CoV papain-like protease in yeast; S. cerevisiae expressing SARS-CoV PLpro, growth rescue; AID 485353; Potency, µM (highest dose often 32.9 µM), for inactives: at the highest dose activity, positive = growth rescue, hits mostly activators; 330,000 tested, 0.19% active; calls by dose curve; further: 0% is about no effect; nearly all actives have a fitted effect of over 55% in size
AMA1-RON2 inh: disrupts binding of P. falciparum AMA1 to RON2. AlphaScreen AMA1-biotinylated RON2 peptide binding. Potency, µM (highest dose often 58.2 µM), without a hit: at the top dose activity change, negative = inhibition, most hits filed as inhibitors. 360,000 tested, 0.2% active. AID 720542;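 further: 0% = vehicle wells and -100% = peptide control; nearly all actives have a fitted effect of over 45% in size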
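AMA1 (3D7) with his tag at 25 nM final met compounds first, then biotinylated RON2 peptide at 25 nM; detection used donor plus acceptor beads, 10 µg/mL apiece, read by AlphaScreen after 30 min at room temperature.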
Vaccinia mCherry: vaccinia inhibition (mCherry reporter). Vaccinia virus mCherry reporter infection, fluorescence. Potency, µM (top dose mostly 36.5 µM), inactives show top-dose activity change, negative = inhibition, most hits filed as inhibitors. 310,000 tested, 0.63% active; calls by dose curve; tested in A549 cells; further: on the % scale 0 is the no-effect control and ±100 the full control effect; nearly all actives have a fitted effect of over 35% in size
AmpC detergent: inhibitors of E. coli AmpC beta-lactamase with detergent | P00811 | AmpC hydrolysis of nitrocefin, absorbance 480 nm, 0.01% Triton | Potency, µM (titrated, usually from 114 µM), inactives show at the highest dose activity change, negative = inhibition, most hits filed as inhibitors | 370,000 tested, 0.041% active | AID 485294;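 further: 0% = no-compound wells and -100% = no-enzyme wells; nearly all actives have a fitted effect of over 25% in size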
Target sequence (P00811 whole entry, looked up): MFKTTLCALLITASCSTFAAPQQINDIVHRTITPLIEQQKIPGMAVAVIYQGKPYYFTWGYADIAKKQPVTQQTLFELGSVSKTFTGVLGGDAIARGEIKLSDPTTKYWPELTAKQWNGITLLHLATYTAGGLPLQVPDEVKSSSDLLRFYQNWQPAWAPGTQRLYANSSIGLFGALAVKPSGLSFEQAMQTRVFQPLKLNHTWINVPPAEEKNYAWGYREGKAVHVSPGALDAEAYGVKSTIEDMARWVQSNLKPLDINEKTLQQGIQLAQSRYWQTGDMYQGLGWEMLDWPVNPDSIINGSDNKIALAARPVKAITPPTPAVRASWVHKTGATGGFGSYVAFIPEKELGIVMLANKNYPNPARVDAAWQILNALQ
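AmpC (5.3 nM in the dispensed reagent) in 20 mM phosphate pH 7.0 with 0.01% (detergent screen) or 0.0001% Triton X-100 was preincubated with compounds for 15 min at room temperature. Nitrocefin was then added from an 800 uM solution, and hydrolysis was followed at 480 nm.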
VACV Venus inh: vaccinia inhibition (Venus reporter) | Vaccinia virus Venus reporter expression, fluorescence | Potency, µM (doses to about 36.5 µM), for the others: top-dose activity change, negative = inhibition, usual class: inhibitors | 330,000 tested, 0.46% active; calls by dose curve; tested in A549 cells; further: on the % scale 0 is the no-effect control and ±100 the full control effect; nearly all actives have a fitted effect of over 30% in size
AmpC inh no detg: inhibitors of E. coli AmpC beta-lactamase without detergent; Potency, µM (doses to about 57.1 µM), for inactives: at the highest dose activity change, negative = inhibition, hits mostly inhibitors; AID 485341; 330,000 tested, 0.52% active; AmpC nitrocefin hydrolysis, absorbance 480 nm, 0.0001% Triton;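 further: plate controls were no compound for no effect and no enzyme for full effect; nearly all actives have a fitted effect of over 20% in size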
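20 mM phosphate pH 7.0 + 0.01% (detergent screen) or 0.0001% Triton X-100; 5.3 nM AmpC reagent; cpd preinc 15 min RT; nitrocefin (800 uM stock) to start; A480 q20 s × 4 min; Activity was normalised to no-enzyme and no-compound control wells.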
* = called active by the depositor; i = inactive; ? = inconclusive; . = not tested or not shown; [ ] = another dose, or the depositor's remark. Sampled rows, rich in hits. Any-hit rate of the full collection: about 1.3%. Unless noted, the call rests on the fitted dose curve; in most records, active means well fitted curve in the direction sought with a large enough effect; inconclusive means small, poorly fitted or top-dose-only effect, or another doubt; inactive means no such curve, though single readings can be large; an effect the other way counts as inactive or inconclusive. Potency means the concentration at half of the fitted maximal effect.

SMILES	SARS PLP yeast	AMA1-RON2 inh	Vaccinia mCherry	AmpC detergent	VACV Venus inh	AmpC inh no detg
CC(=O)OC(C)(C)/C=C/C(=O)C(C)(O)C1C(O)CC2(C)C3CC=C4C(CC(O)C(=O)C4(C)C)C3(C)C(=O)CC12C (stereo not given)	.	6%	?	.	40µM*	.
CCN1C(=O)CC(c2ccccc2)N(C2CCCC2)c2nc(Nc3ccc(C(=O)NC4CCN(C)CC4)cc3OC)ncc21 (stereo not given)	-23%	-17%	-25%	.	?	189%
COc1cccc(CCNc2ncnc3sc(C(=O)N4CCN(C)CC4)c(C)c23)c1	.	.	-11%	.	-13%	.
Cn1c(=O)[nH]c(=O)c2c1nc(Sc1nc3ccccc3s1)n2Cc1ccccc1	11%	-5%	.	1%	4µM*	-9%
Nc1cc(C(=O)O)c(N)c2c1C(=O)c1ccccc1C2=O	-6%	18µM*	?	0%	-16%	-28%
COc1cccc(NC(=O)COC(=O)c2ccccc2F)c1	-3%	-1%	-11%	-4%	-8%	-26%
Cc1cc(C(=O)Nc2ccccc2-c2nc(CNC(=O)c3ccccc3Cl)c(C)o2)c(C)o1	.	.	i	.	-9%	.
COc1cccc(C(=O)N(Cc2cc3cc4c(cc3nc2N(C)C)OCO4)CC2CCCO2)c1 (stereo not given)	.	.	8%	.	3%	.
CCN(CC)c1ccc(NC(=O)c2nc3nc(C)cc(C(F)F)n3n2)cc1	?	-16%	i	9%	-11%	3.2µM*
CN(C)c1ccc(/C=C/c2cc3ccccc3cn2)cc1	.	.	-28%	.	-29%	.
CCC1CN(CCNC(=O)c2ccc3c(c2)OCCO3)Cc2cc(OC)ccc2O1 (stereo not given)	.	.	-9%	.	0%	.
COc1cc(OC)cc(C(=O)NCC2Cc3cccc(-c4nc(C)cnc4C)c3O2)c1 (stereo not given)	.	.	-12%	.	8%	.
Cc1cccc(N2C(=O)NC(=O)/C(=C\c3cnc(-c4ccccc4)nc3)C2=O)c1	-12%	14%	i	?	-1%	-31%
Cc1cc(SCC(=O)N/N=C/c2ccc(O)c(O)c2O)c(C)cc1Br	?	28%	13µM*	0%	?	18µM*
CCOC(=O)N1CCN(C(=O)c2ccc(-n3c(=S)[nH]c4ccccc4c3=O)cc2)CC1	5%	4%	-12%	-1%	-12%	-59%
CCCCCCCCC[n+]1cccc2c3ccccc3ccc21	-39%	1%	.	0%	11µM*	69%
COc1ccccc1C1CN(Cc2c(C)nn(C)c2Cl)Cc2ccccc2O1 (stereo not given)	.	.	-9%	.	2%	.
COc1ccccc1C1CN(CC(=O)NCC2OCCc3ccccc32)Cc2ccccc2O1 (stereo not given)	.	.	-14%	.	-4%	.
CCN(Cc1ccncc1)Cc1ccc2c(c1)CN(C(=O)c1ccc(C)cc1)CCO2	.	.	-6%	.	5%	.
Cc1ccc(S(=O)(=O)N(C)/N=C/c2ccc(N(C)C)cc2)cc1	2%	25µM*	?	?	-8%	-21%
CC(C)(C)c1ccc(/C=N/NC(=S)NC2CCCCC2)cc1	20µM*	31%	i	?	-13%	-42%
CCCCc1cc(=O)oc2cc(C)c(CN3CCCC3)c(O)c12	0%	-11%	.	-14%	.	16µM*
O=C(N[C@@H]1c2ccccc2C2(CCN(C(=O)c3cc4ccccc4oc3=O)CC2)[C@H]1O)c1cccnc1	.	.	-1%	.	-8%	.
COc1cccc(-c2cc3c(c(OC)c2)OCCN(Cc2cccn2-c2ccccn2)C3)c1	.	.	-16%	.	-1%	.
Cc1nc2cc(NC(=O)[C@@H]3C[C@@H](Sc4ccccn4)CN3Cc3ccc4c(c3)OCCO4)ccc2s1	.	.	10%	.	5%	.
SMILES	SARS PLP yeast	AMA1-RON2 inh	Vaccinia mCherry	AmpC detergent	VACV Venus inh	AmpC inh no detg
CN(C)CC(C)(O)c1ccc2c(c1)CN(Cc1cccn1-c1ncccn1)CCO2 (stereo not given)	.	.	-6%	.	4%	.
c1coc(-c2nnc(-c3ccco3)nn2)c1	-9%	16µM*	?	1%	4%	-18%
Nc1ncnc2c1ncn2[C@@H]1O[C@H](CO)C[C@H]1O	.	9%	-15%	.	-10%	.
Cc1nn(CC(=O)N2CCC(N3CCCCC3)CC2)c(=O)c2c1sc1ccccc12	-5%	9%	.	-8%	.	1%
CCC1(OC(=O)CN)C(=O)OCc2c1cc1n(c2=O)Cc2cc3ccccc3nc2-1 (stereo not given)	-4%	-3%	7.1µM*	1%	?	20%
Cc1cccc(N=C2NC(=O)/C(=C/C=C/c3ccco3)S2)c1	-14%	-5%	?	-14%	-17%	28µM*
CCC1CN2CCc3cc(OC)c(OC)cc3C2CC1CC1NCCc2cc(OC)c(OC)cc21 (stereo not given)	.	.	2.2µM*	.	2.5µM*	.
C=CCN(c1ccccc1Cl)S(=O)(=O)c1cccc(C(=O)OCC(=O)N(C)C2CCS(=O)(=O)C2)c1 (stereo not given)	-1%	65%	-29%	2%	-11%	159%
Cc1cc(C)c2nc(NNC(=O)c3ccc(S(=O)(=O)N4CCCC(C)C4)cc3)sc2c1 (stereo not given)	?	40%	4µM*	?	?	?
CCC1CN(CC(=O)NC(C)c2cn(C)nc2C)Cc2cc(OC)ccc2O1 (stereo not given)	.	.	-9%	.	3%	.
Cc1cccc(CNC(=O)c2c3n(c(C)cc2=O)-c2ccccc2SC(c2ccsc2)C3)n1 (stereo not given)	.	.	i	.	-11%	.
Cc1ccnc(Nc2nc(-c3sc(C)nc3C)cs2)c1	.	-11%	3.5µM*	.	?	.
COc1ccc(C(C)=O)c(Oc2cc(NN3CCCCC3)c([N+](=O)[O-])cc2[N+](=O)[O-])c1	1%	45%	?	?	3.2µM*	-5%
O=C(O)CCCCCCNS(=O)(=O)c1ccccc1	12%	9%	.	-6%	.	-2%
CCOc1ccc2c(c1)-c1c(ssc1=S)C(C)(C)N2C(=O)CSC1=NCCS1	6%	10µM*	-16%	-6%	-12%	-31%
O=C(COC(=O)C1CC(=O)N(c2ccccc2)C1)c1ccccc1 (stereo not given)	-12%	-1%	-6%	?	-7%	1.4µM*

Assay outcomes as filed in PubChem.
